Data from PubChem BioAssay AID2676 (National Center for Advancing Translational Sciences (NCATS), 2010).
Among all 370,000 compounds or so, about 1,100 (0.3%) were called active. Not shown: some 1% with an inconclusive outcome. Calls come from the whole dose curve; as a rule, active = well fitted activation curve with a large enough effect; inconclusive = small, poorly fitted or top-dose-only effect; inactive = flat fitted curve, though single readings scatter. What follows is part of a selection rich in actives, with near analogues and random picks from the rest. Where a call stands in place of a potency, no number is given.
Note: nearly all actives have a fitted effect of over 60% in size.
Potency is the fitted concentration of half-maximal effect.

Each molecule was assayed against Relaxin receptor 1 (Homo sapiens) (UniProt Q9HBX9) (assay: qHTS Assay for Agonists of the Relaxin Receptor RXFP1). Conditions: HEK293T-RXFP1 cAMP TR-FRET, 30 min; series mostly up to 57.5 µM.
Chain of Relaxin receptor 1 (Homo sapiens) (Q9HBX9 whole entry, looked up): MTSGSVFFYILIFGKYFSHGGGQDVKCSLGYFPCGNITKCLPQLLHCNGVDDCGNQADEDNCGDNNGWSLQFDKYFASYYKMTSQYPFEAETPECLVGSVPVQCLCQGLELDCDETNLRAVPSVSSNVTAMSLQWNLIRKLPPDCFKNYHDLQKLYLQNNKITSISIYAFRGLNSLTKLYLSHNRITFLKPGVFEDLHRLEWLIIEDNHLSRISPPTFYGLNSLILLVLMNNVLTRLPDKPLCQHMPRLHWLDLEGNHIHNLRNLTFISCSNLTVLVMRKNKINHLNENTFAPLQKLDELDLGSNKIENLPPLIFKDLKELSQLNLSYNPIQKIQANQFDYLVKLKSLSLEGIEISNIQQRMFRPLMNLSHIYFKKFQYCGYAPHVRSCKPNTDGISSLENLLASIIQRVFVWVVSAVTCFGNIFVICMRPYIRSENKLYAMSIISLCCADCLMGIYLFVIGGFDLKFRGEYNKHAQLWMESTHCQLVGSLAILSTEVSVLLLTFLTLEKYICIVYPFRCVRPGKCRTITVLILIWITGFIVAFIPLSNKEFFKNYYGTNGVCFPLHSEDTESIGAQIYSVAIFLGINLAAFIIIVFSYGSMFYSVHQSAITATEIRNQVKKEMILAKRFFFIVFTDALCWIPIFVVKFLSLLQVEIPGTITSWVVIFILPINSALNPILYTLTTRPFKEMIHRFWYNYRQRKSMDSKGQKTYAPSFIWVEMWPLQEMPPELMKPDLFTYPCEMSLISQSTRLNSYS
From the text: NIH Chemical Genomics Center [NCGC] NIH Molecular Libraries Probe Production Centers Network [MLPCN] MLPCN Grant: R03 MH085705-01A1 Assay Submitter (PI): Alexander Agoulnik NCGC Assay Overview: The relaxin hormone is involved in the variety of biological functions in normal tissues and diseases. The role of relaxin is well-established in female reproduction and parturition, mammary gland and endometrial development, maintenance of myometrial quiescence during pregnancy. Relaxin signaling through its G protein-coupled receptor (GPCR) RXFP1 results in ECM remodeling through regulation of collagen deposition, cell invasiveness, proliferation and overall tissue homeostasis. […] Recombinant human relaxin (rhRlx) is currently being tested in clinical trials as a protective agent in congestive heart failure, in treating severe preeclampsia, and as an anti-fibrotic agent in systemic sclerosis. Upon relaxin binding RXFP1 activation leads to the activation of adenylate cyclase (AC) via Gs. cAMP will activate PKA, which phosphorylates many signaling proteins. Thus, detection of cAMP increase is an easy and reliable indication of relaxin receptor activation. To screen for agonists of the relaxin receptor, a HEK293T cell line stably transfected with RXFP1 was used. RXFP1 activation was assayed by changes in cAMP levels as detected with a time-resolved fluorescence energy transfer (TR-FRET) cAMP detection kit.
NCGC Assay Protocol Summary: This is a cell-based assay for cAMP second messenger response to screen for agonists of the RXFP1 receptor. The assay was conducted in the presence of a PDE4 inhibitor (Ro 20174). The cells were lysed and the cAMP levels were measured with a TR-FRET cAMP kit. Presence of cAMP in the cell lysate disrupts binding between the cryptate-labeled anti-cAMP and d2-labeled cAMP pair, leading to a decrease in the TR-FRET signal. Data were normalized to the controls for basal activity (buffer only) and 100% activity (29 nM porcine relaxin). The EC50 values were determined from concentration-response data modeled with the standard Hill equation 1536-well assay protocol for the HEK293 RXFP1 cAMP assay: (1) Add 3 ul HEK293 RXFP1 cell culture. 2000 cells/well in DMEM/F12, 10% FBS, 1x Pen/Strep (dispensed offline with MultiDrop Combi). (2) Incubate 16-24 hr at 37C, 5% CO2. (3) Add 1 ul 400uM Ro20174 in DPBS, 0.05% BSA, 0.005% Tween 20. (3) Add 23 nl compounds in DMSO solution. Final concentration was 0.5 - 58 uM. (4) Incubate 30 min at 37C, 5% CO2. (5) Add 1 ul cAMP-d2 in lysis buffer (HTRF cAMP HiRange kit, CisBio). (6) Add 1 ul anti-cAMP antibody-cryptate in lysis buffer (HTRF cAMP HiRange kit, CisBio). (7) Incubate 30 min at room temperature. (6) Detect the assay plate in a ViewLux plate reader (PerkinElmer) with Ex=320 nm, Em1=615 nm and Em2=665 nm. Keywords: relaxin, RXFP1, RXFP2, G-protein coupled receptor, cAMP, agonist, high throughput screening, MLSMR, MLSCN, NIH Roadmap, qHTS and NCGC
For `O=C(Cn1nc(Cc2cccnc2)c2ccccc2c1=O)N1CCN(c2ccccc2F)CC1`, the Potency was “inactive”.
For `CCc1ccc(-n2c(SCc3cc(=O)n4cc(Br)ccc4n3)nc3[nH]ncc3c2=O)cc1`, the Potency was 20 µM (active).
For `COc1ccc(NC(=O)NC(C)c2c(-n3cccc3)sc(C)c2C)cc1OC` (stereo not drawn), the Potency was “inactive”.
`COCCNC(=O)c1cc(-c2cccc(Cl)c2)on1` was tested, and the Potency was “inactive”.
In the case of `COc1ccc2c(c1)Cc1sc(NC(=O)c3ccccc3Br)nc1-2`, the Potency was “inactive”.
For `COc1ccc(-c2noc(-c3ccc(N4CCN(c5ccccc5)CC4)c([N+](=O)[O-])c3)n2)cc1OC`, the Potency was “inactive”.
For `Cc1ccccc1CSc1nc(-c2ccccc2)nc2c1Cc1c(CO)cnc(C)c1O2`, the Potency was “inactive”.
For `CCOC(=O)c1ccc(N2C(=O)c3[nH]nc(-c4ccccc4)c3C2c2ccc(C(C)C)cc2)cc1` (stereo not drawn), the Potency was “inactive”.
In the case of `COc1ccccc1CCNC(=O)CSc1nnc2ccc(-c3cccnc3)nn12`, the Potency was “inactive”.
With `CCCN(CCC)CCNC(=O)c1ccc2c(c1)NC(=O)C(CS(=O)(=O)Cc1cccc(Br)c1)N2` (stereo not drawn) the Potency was “inactive”.
`Cc1nn(C(=O)c2c(F)cccc2F)c(C)c1S(=O)(=O)N1CCOCC1` was tested, and the Potency was “inactive”.
With `CC(=O)c1ccc(NC(=O)CCc2nc(-c3ccc(C)cc3)no2)cc1` the Potency was “inactive”.
In the case of `CC(C)(C)C1CCc2c(sc(NC(=O)c3ccccc3F)c2C(=O)N2CCCCC2)C1` (stereo not drawn), the Potency was “inactive”.
For `Cc1nn2c(=O)cc(COC(=O)c3cccc(NC(=O)COc4ccccc4Cl)c3)nc2s1`, the Potency was “inactive”.
For `CCCC(=O)Nc1cc2nn(-c3ccccc3)nc2cc1C`, the Potency was “inactive”.
In the case of `CCC(C)c1ccc2oc(-c3ccc(NC(=O)c4cc5ccccc5o4)cc3)nc2c1` (stereo not drawn), the Potency was “inactive”.
In the case of `CCCN1C(=O)C(O)(CC(=O)c2ccc(CC)cc2)c2cc(Br)ccc21` (stereo not drawn), the Potency was “inactive”.
For `Cn1c(=O)c2c(ncn2CC(=O)N2CCN(c3ccccc3)CC2)n(C)c1=O`, the Potency was “inactive”.
For `COC(=O)c1ccc(CSc2ccc3nnc(-c4ccccc4)n3n2)o1`, the Potency was “inactive”.
For `CC1(C)Cc2nc3sc4c(SCC(=O)NC(c5ccccc5)c5ccccc5)ncnc4c3cc2CO1`, the Potency was 3.16 µM (active).
In the case of `CCOC(=O)c1sc(=NC(=O)/C=C/c2cccs2)n(C)c1C`, the Potency was “inactive”.
For `COc1ccc(Br)cc1CNC(=O)c1cc(=O)[nH]c2ccc(S(=O)(=O)N3CCCC3)cc12`, the Potency was “inactive”.
With `O=C(CSc1nccn1C1CCCC1)Nc1cc(C(F)(F)F)ccc1Cl` the Potency was “inactive”.
For `COc1ccc(C(=O)COC(=O)c2nn(C)c(=O)c3ccccc23)c(OC)c1`, the Potency was “inactive”.
For `O=C1CN(C(=O)Nc2ccccc2C(F)(F)F)C(c2ccccc2)c2c(sc3c2CCCC3)N1` (stereo not drawn), the Potency was “inactive”.
With `Cc1ccccc1NC(=O)Cn1c(=O)n(CCCCC(=O)NCc2ccccc2Cl)c(=O)c2ccccc21` the Potency was “inactive”.
With `Cc1cc(C)cc(OCC(=O)Nc2nc(-c3ccc(F)cc3)ns2)c1` the Potency was “inactive”.
With `CCCCn1c(SCC(=O)N2CCOCC2)nc2c1c(=O)n(C)c(=O)n2C` the Potency was 15.8 µM (active).
`Cn1nnnc1SCCNCc1ccc(Cl)c(Cl)c1` was tested, and the Potency was “inactive”.
With `Cc1cccc2nc(CSc3nc4[nH]ncc4c(=O)n3-c3cccc(Cl)c3)cc(=O)n12` the Potency was “inactive”.
For `N#Cc1nc(/C=C/c2ccc(F)cc2)oc1NC1CCCCC1`, the Potency was “inactive”.
`CC(=O)N1CCCc2cc(S(=O)(=O)Nc3ccc(Cl)cc3F)ccc21` was tested, and the Potency was “inactive”.
`COc1cccc(-c2nc(CS(=O)(=O)CC(=O)N3CCN(c4cc(C)ccc4C)CC3)c(C)o2)c1` was tested, and the Potency was “inactive”.
In the case of `Cc1cc(NS(=O)(=O)c2ccc(NC(=O)c3ccccc3C)cc2)nc(C)n1`, the Potency was “inactive”.
For `COc1ccc(C(=O)COC(=O)Cn2cnc3c2c(=O)n(C)c(=O)n3C)c(OC)c1`, the Potency was 15.8 µM (active).
In the case of `CCOc1ccc(S(=O)(=O)N(CC(=O)NCCSCc2ccc(C)cc2)c2ccccc2)cc1`, the Potency was “inactive”.
With `CC1CCN(C(=O)Cn2c(=O)n(-c3ccc(Cl)cc3)c(=O)c3c4c(sc32)CCC4)CC1` the Potency was “inactive”.
For `COc1ccc(CNC(=O)c2cc3c(=O)[nH]c4ccccc4c3s2)cc1`, the Potency was “inactive”.
In the case of `Cc1cc2c(cc3c(SCc4nc(-c5ccccc5)oc4C)nnc(C)n32)o1`, the Potency was “inactive”.
For `Cc1cc(OCC(=O)NCC2(N(C)C)CCCCC2)cc(C)c1Cl`, the Potency was “inactive”.
In the case of `COc1cc(OC)cc(C(=O)Nc2c(C(=O)Nc3ccc(F)cc3)oc3ccccc23)c1`, the Potency was “inactive”.
In the case of `Cc1c(Cl)cccc1NC(=O)Cn1cc(C(=O)c2cccs2)c2ccccc21`, the Potency was “inactive”.
For `O=C(COc1ccc2c3c(c(=O)oc2c1)CCCC3)NCC(O)c1ccccc1` (stereo not drawn), the Potency was “inactive”.
`COc1ccccc1OCC(=O)Nc1nnc2n1CCS2` was tested, and the Potency was “inactive”.
For `O=C(Oc1ccccc1)Oc1ccc2c(c1)oc(=O)c1ccccc12`, the Potency was 7.94 µM (active).
With `COc1ccccc1CNC(=O)C(=O)NCC(c1ccco1)S(=O)(=O)c1ccc(F)cc1` (stereo not drawn) the Potency was “inactive”.
In the case of `O=C(COc1ccc2c3c(c(=O)oc2c1)CCC3)NC1CCCCC1`, the Potency was “inactive”.
`O=C(CSc1ncnc2scc(-c3ccccc3)c12)NCc1ccc2c(c1)OCO2` was tested, and the Potency was “inactive”.
With `COc1ccccc1-c1nnc(C2CCN(C(=O)c3ccc(Cl)cc3)CC2)o1` the Potency was “inactive”.
For `CCCS(=O)(=O)c1c(Nc2ccccc2C)sc(C(=O)c2ccccc2)c1N`, the Potency was “inactive”.
For `COc1cccc(-n2cc(C(=O)NCc3cccc(Cl)c3)c3ccccc3c2=O)c1`, the Potency was “inactive”.
`Cc1ccc(CCNC(=O)c2ccc3c(c2)nc2n3CCC(C)C2)cc1` (stereo not drawn) was tested, and the Potency was “inactive”.
In the case of `Cc1cccc(Cn2c(SCc3ccc(C(=O)N4CCC(C)CC4)cc3)nc3ccncc32)c1`, the Potency was “inactive”.
For `CCOC(=O)c1ccc(CSc2nnc3cc(C)c4ccccc4n23)cc1`, the Potency was “inactive”.
For `CCOC(=O)CNC(=O)CSc1ccc2nnc(-c3cccnc3)n2n1`, the Potency was 17.8 µM (active).
In the case of `COc1cccc(Cn2c(CNS(=O)(=O)c3ccc(Cl)s3)nc3cccnc32)c1`, the Potency was “inactive”.
With `Cn1c(=O)c2c(SCC(=O)N3CCOCC3)nc(C3CC3)nc2n(C)c1=O` the Potency was “inactive”.
With `Cc1ccc(C)n1-c1nnc(N2CCC(C(=O)NCc3ccccc3Cl)CC2)s1` the Potency was “inactive”.
With `C#CC(C)(C)NC(=O)CSc1nc2c(c(=O)n(C)c(=O)n2C)n1CCCC` the Potency was “inactive”.
For `Cc1ccc(Nc2c(-c3ccc(Cl)cc3)nc3sccn23)c(C)c1`, the Potency was “inactive”.
For `O=C(CN1C(=O)COc2ccc(S(=O)(=O)N3CCCCCC3)cc21)N1CCN(c2cccc(C(F)(F)F)c2)CC1`, the Potency was “inactive”.
For `O=c1c2sccc2nc(SCc2cc(=O)n3ccccc3n2)n1-c1ccc(Br)cc1`, the Potency was “inactive”.
For `COc1ccc(-c2cn3c(n2)sc2cc(C(=O)Nc4ccccc4F)ccc23)cc1`, the Potency was “inactive”.
